From ChEMBL document CHEMBL1157539, “Thousands of chemical starting points for antimalarial lead identification” (Nature, 2010) come the findings set out here.

What all share (assay type): functional
Experiment [1] deals with Plasmodium falciparum. Put plainly: GSK_TCMDC: Inhibition of Plasmodium falciparum 3D7 in whole red blood cells, using parasite LDH activity as an index of growth. Test compounds present at 2uM.
For experiment [2], the system named is Plasmodium falciparum. As to the kind of experiment: GSK_TCMDC: Inhibition of Plasmodium falciparum Dd2 in whole red blood cells, using parasite LDH activity as an index of growth. Test compounds present at 2uM.
The test system of experiment [3] is HepG2. Put plainly: GSK_TCMDC: Percent inhibition of human HepG2 cell line. Test compounds present at 10uM.

SMILES strings stand for the structures.

Consider `O=C(O)C(F)(F)F.O=c1cc(N2CCNCC2)c(Cl)nn1Cc1ccc(NS(=O)(=O)c2ccc(Oc3ccccc3)cc2)cc1`, for which the figures for the Inhibition in experiment [1], in experiment [2] and in experiment [3] were 100%, 0% and 3%, respectively.

With `CN1CCc2cc(NS(=O)(=O)c3ccc(-c4ccc(Cl)cc4)cc3)c(OCCCN3CCCCC3)cc2CC1.Cl`, the Inhibition – broadly, the percentage by which the read-out fell short of the control – in experiment [1] came out at 100%; in experiment [2], 100%; in experiment [3], 91%.

Consider `O=C(O)C(F)(F)F.c1ccc(CNCc2cccc(-c3ccc(-c4nc5ccccc5[nH]4)cc3)c2)cc1`, for which the results for the Inhibition in experiment [1], in experiment [2] and in experiment [3] were 97%, 39% and 10%, respectively.

`CS(=O)(=O)CCCNCc1ccc(-c2cc3c(Nc4ccc(OCc5ccccc5)cc4)ncnc3cn2)o1`: the Inhibition in experiment [1] is recorded as 87%; in experiment [2], 16%; in experiment [3] it was 10%.

Regarding `Cc1ccc2[nH]c3c(NCCCN(C)C)ncnc3c2c1`, the Inhibition is on record as 99% in experiment [1], 0% in experiment [2] and 1% in experiment [3].

As to `Cc1ccc(Nc2nc(C)cc(Nc3cccc(C#N)c3)n2)cc1`, the values for the Inhibition in experiment [1], in experiment [2] and in experiment [3] were 100%, 96% and 14%, respectively.

`c1ccc2sc(Sc3ncnc4sccc34)nc2c1`: the Inhibition in experiment [1] is recorded as 100%; in experiment [2] it was 100%; in experiment [3], 7%.

For `Cc1nn(-c2ccccc2)nc1C(=O)N(Cc1ccc(-c2ccc(CNCCc3ccc(S(C)(=O)=O)cc3)cn2)cc1)C(C)CN(C)C.O=C(O)C(F)(F)F` (stereo unspecified), the values for the Inhibition in experiment [1], in experiment [2] and in experiment [3] were 100%, 87% and 25%, respectively.

On to `Cc1ccc(N2C(N)=NC(N)=NC2(C)C)cc1.Cl`, for which the Inhibition was determined as 96% in experiment [1], 20% in experiment [2] and 43% in experiment [3].

`Fc1ccc2[nH]c(-c3cccc(-c4ccc(CNCC5CCCO5)cc4)c3)nc2c1.O=C(O)C(F)(F)F` (stereo unspecified): the Inhibition in experiment [1] is on record as 100%; in experiment [2] it was 98%; in experiment [3] it was 36%.

For the compound `CCN(CCCN1CCCCC1)c1cc(C)nc(Nc2ccc(C)cc2C)n1.O=C(O)C(F)(F)F`, the Inhibition is 91% in experiment [1], 35% in experiment [2] and 33% in experiment [3].

As for `CCCCN1CCN(CCCNc2c3ccccc3nc3ccccc23)CC1.Cl`, the Inhibition is reported as 100% in experiment [1], 70% in experiment [2] and 26% in experiment [3].

`O=C(/C=C/c1ccc(Cl)cc1)NCCCCCN1CCCC(C(=O)Nc2ccc(F)c(Cl)c2)C1` (stereo unspecified): the figures for the Inhibition in experiment [1], in experiment [2] and in experiment [3] were 94%, 6% and 27%, respectively.

Turning to `COc1cc(NC(=O)CCCN2CCN(c3cccc(Cl)c3Cl)CC2)ccc1N1CCN(C(C)C)CC1.Cl`, the figures for the Inhibition in experiment [1], in experiment [2] and in experiment [3] were 99%, 59% and 31%, respectively.

For the compound `CCN(CC)CCN(CCN(CC)CC)c1ccc(-c2nc3cc(Cl)c(Cl)cc3[nH]2)cc1`, the values for the Inhibition in experiment [1], in experiment [2] and in experiment [3] were 100%, 97% and 9%, respectively.

In the case of `CC(C)(CN1CCCC1)CN(Cc1ccc(-c2ccc(C(F)(F)F)cc2)cc1)C(=O)Cn1c(CCc2cccc(F)c2F)nc(=O)c2ccccc21.O=C(O)C(O)C(O)C(=O)O`, the Inhibition in experiment [1] is given as 97%; in experiment [2], 64%; in experiment [3], 57%.

In the case of `C[C@@H](C(N)=O)N1CCCCC1c1ccc(OCc2cccc(F)c2)cc1` (stereo partly specified), the figures for the Inhibition in experiment [1], in experiment [2] and in experiment [3] were 84%, 96% and 79%, respectively.

`CC(=O)Nc1ccc(COc2ccc(Nc3ccnc4cc(-c5ccccn5)ccc34)cc2)cc1.Cl`: the Inhibition in experiment [1] came out at 99%; in experiment [2], 94%; in experiment [3], 99%.

Take `COc1ccc(Cn2c(Nc3cccc(C(F)(F)F)c3)nc3cc(C(=O)NCCCN(C)C)ccc32)cc1Cl`: the Inhibition came out at 90% in experiment [1], 3% in experiment [2] and 15% in experiment [3].

Regarding `CCCN(C(=O)c1ccccc1C)c1nnc(-c2cccc(C)c2)s1`, the results for the Inhibition in experiment [1], in experiment [2] and in experiment [3] were 91%, 67% and 8%, respectively.

As for `Cc1n[nH]c2cc(F)c(-c3cc(OC[C@@H](N)Cc4ccccc4)cnc3-c3ccoc3)cc12.O=C(O)C(F)(F)F`, the Inhibition came out at 95% in experiment [1], 15% in experiment [2] and 22% in experiment [3].

As to `Cc1cc(N[C@@H](Cc2ccccc2)C(=O)Nc2ccccc2)nc(NCCN2CCCC2)n1.O=C(O)C(F)(F)F`, the values for the Inhibition in experiment [1], in experiment [2] and in experiment [3] were 94%, 0% and 8%, respectively.

In the case of `O=c1cc(NCCCNCc2cc(Cl)cc(Cl)c2OCc2ccccc2)[nH]c2ccccc12`, the results for the Inhibition in experiment [1], in experiment [2] and in experiment [3] were 91%, 50% and 0%, respectively.

As to `Cc1nc(-c2ccc(-c3ccc(C(=O)Nc4ccc(I)c(OCC5CCCN5C)c4)cc3)c(C)c2)no1.Cl` (stereo unspecified), the Inhibition in experiment [1] worked out at 97%; in experiment [2] it was 39%; in experiment [3] it was 100%.

For the compound `CN1CCN(Cc2cccc(Nc3nccc(Nc4ccc(Oc5ccccc5)cc4)n3)c2)CC1`, the Inhibition in experiment [1] was 97%; in experiment [2] it was 80%; in experiment [3], 30%.

On to `CC(C)CNCc1ccc(-c2cccc(CN(CCN(C)C)C(=O)CCC3CCCC3)c2)cc1.O=C(O)C(F)(F)F`, for which the Inhibition was 100% in experiment [1], 81% in experiment [2] and 56% in experiment [3].

`CCNc1cc(C)nc(Nc2ccc(NC(=O)c3ccc(OC)c(OC)c3)cc2)n1`: the Inhibition in experiment [1] was 100%; in experiment [2], 65%; in experiment [3], 19%.
